# According to the supplement of paper PMC12669032:
# Values without a mark were called inactive.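 How the source made its calls: active = AUC reduced over 20% with Padj below 0.05 in at least 2 of 3 replicates; inactive = otherwise.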
# Legend:
# Assay in all cases: growth AUC relative to DMSO control (median of replicates) (fraction); higher = more growth (less inhibition), active = hit call of the paper
# Settings in all cases: 20 µM; 24 h
# Akkermansia muciniphila = system: Akkermansia muciniphila
# Method in brief: (§1)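 Area under the growth curve was normalised to the plate median of solvent-only wells, except on the industrial chemical plate, where row and column medians were used. Curves came from gut bacterial monocultures grown anaerobically at 37 °C in mGAM with 20 µM compound (1% DMSO), starting at OD600 0.05 and read at OD600 every hour for 24 h. The minimum OD of each curve was set to 0, and values are medians of three biological replicates grown on separate days.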
# Bacteroides caccae = system: Bacteroides caccae
# Method in brief: as §1
# Bacteroides clarus = system: Bacteroides clarus
# Method in brief: as §1
# Bacteroides dorei = system: Bacteroides dorei
# Method in brief: as §1
# Bacteroides stercoris = system: Bacteroides stercoris
# Method in brief: as §1
# [1] = system: Bacteroides thetaiotaomicron
# Method in brief: as §1
# Bacteroides uniformis = system: Bacteroides uniformis
# Method in brief: as §1
# [2] = system: Bifidobacterium longum subsp. longum
# Method in brief: as §1
# Clostridium difficile = system: Clostridium difficile
# Method in brief: as §1
# Collinsella aerofaciens = system: Collinsella aerofaciens
# Method in brief: as §1
Compound,growth AUC (Akkermansia muciniphila),growth AUC (Bacteroides caccae),growth AUC (Bacteroides clarus),growth AUC (Bacteroides dorei),growth AUC (Bacteroides stercoris),growth AUC [1],growth AUC (Bacteroides uniformis),growth AUC [2],growth AUC (Clostridium difficile),growth AUC (Collinsella aerofaciens)
C=O,0.996,1.01,0.982,1.02,1.03,0.972,0.988,0.984,0.968,1.04
CCCCCCC(C)OC(=O)COc1nc(F)c(Cl)c(N)c1Cl (stereo not given),0.94,0.885,0.874,1,0.699,0.97,0.874,0.848,0.952,0.928
Cc1cc(C)cc(OCC(C)Nc2nc(N)nc(C(C)(C)F)n2)c1 (stereo not given),1.07,0.889,0.889,0.978,0.746,0.912,0.962,1.03,0.983,0.929
O=C1NCC[n+]2ccccc21.[Br-],1.13,0.985,1.01,0.761,0.984,0.972,1.02,0.972,1.01,0.97
CCc1cccc(C)c1NC(C)C(=O)O (racemic),1.21,1.01,0.98,0.931,0.965,1.03,0.996,1.04,1.03,0.985
NC(=S)Nc1cccc2ccccc12,0.997,0.892,0.991,0.835,0.978,0.945,0.951,1.06,0.896,0.909
CCOC(=O)CSc1nc(C(C)(C)C)nn1C(=O)N(C)C,1.03,0.951,0.96,0.94,0.815,0.978,0.989,0.96,1.01,0.931
CNc1nc(NC(C)C)nc(SC)n1,0.806,1.04,0.972,0.989,0.913,1.01,0.957,0.862,1.01,0.986
CN(C)C=O,1.08,0.991,1.05,0.936,1.05,1.01,1.05,1.13,0.999,1.01
c1ccc2cc3c(ccc4ccccc43)cc2c1,1.01,0.994,1,0.993,0.994,1.01,1.01,0.962,0.992,1
CCCCCCC(C)OC(=O)C(C)Oc1ccc(Cl)cc1C (stereo not given),0.913,0.996,0.973,0.983,0.983,1,1.02,0.848,1.01,0.968
CCSC(=O)N(CC(C)C)CC(C)C,0.967,1.05,1,1.02,0.987,1.01,0.994,0.842,0.993,1.04
Cc1ccc(C(C)NC(=O)[C@@H](NC(=O)OC(C)C)C(C)C)cc1 (stereo not given in full),1.06,0.975,1.03,1.01,1.11,0.984,0.973,0.97,0.951,0.986
COC1CCC2(CC1)NC(=O)C(c1cc(C)ccc1C)=C2OC1OC(CO)C(O)C(O)C1O (stereo not given),1.1,0.946,1.02,0.993,1.21,0.984,1.02,1,1.02,1.01
Br[C@@H]1CC[C@H](Br)[C@H](Br)CC[C@@H](Br)[C@@H](Br)CC[C@H]1Br,1,1.01,0.901,0.999,0.528 (active),1.01,1.01,0.919,1.02,1
CC(C)OC(=O)N[C@H](C(=O)N[C@H](C)c1nc2ccc(F)cc2s1)C(C)C,1.17,0.963,0.997,0.934,0.982,1.01,0.93,1.06,0.942,0.964
COc1c(I)cc(C#N)cc1I,0.86,0.837,0.932,1.02,1.13,0.932,0.882,1.02,0.943,0.883
CCS(=O)(=O)c1nnc(N(C)C(=O)NC)s1,0.883,1.02,0.977,1.01,1.03,1.01,0.995,0.995,0.974,1.06
CCSC(=O)N(CC)CC,1.01,0.998,0.991,1.01,1.1,1.03,1.01,0.929,0.982,0.982

Compound,growth AUC (Akkermansia muciniphila),growth AUC (Bacteroides caccae),growth AUC (Bacteroides clarus),growth AUC (Bacteroides dorei),growth AUC (Bacteroides stercoris),growth AUC [1],growth AUC (Bacteroides uniformis),growth AUC [2],growth AUC (Clostridium difficile),growth AUC (Collinsella aerofaciens)
O.O=C(Nc1ccc([N+](=O)[O-])cc1Cl)c1cc(Cl)ccc1O,0.828,0.0261 (active),0.00802 (active),0.0256 (active),0.00906 (active),0.00758 (active),0.0308 (active),0.0965 (active),0.328 (active),0.865
COC(=O)c1ccc(C(F)(F)F)nc1S(=O)(=O)[N-]C(=O)Nc1nc(OC)cc(OC)n1.[Na+],0.963,1.01,0.997,1.01,0.908,0.993,0.978,0.938,1.05,1.03
Oc1ccccc1O,0.968,1.02,1.03,1,1,1.03,1.04,0.911,1.01,1.01
NC(=O)c1nn(-c2c(Cl)cc(C(F)(F)F)cc2Cl)c(N)c1S(=O)C(F)(F)F (stereo not given),0.886,0.973,0.953,0.995,0.965,0.972,0.977,0.976,1,0.985
CS(=O)(=O)c1ccc(C(=O)O)c(N)c1,1.13,0.993,1.01,1.02,1.03,0.994,1.03,1,1.03,1.03
CCOC(=O)[C@@H](C)Oc1ccc(Oc2nc3ccc(Cl)cc3o2)cc1,0.975,0.971,0.966,0.983,1.03,1.01,0.929,1,1.03,1.02
CC(C)C(O)(c1ccc(OC(F)(F)F)cc1)c1cncnc1 (stereo not given),0.853,1,0.938,0.991,1.22,0.939,0.972,1.03,0.985,1.03
CCOC(=O)C1=NOC(c2ccccc2)(c2ccccc2)C1,0.86,1.03,0.971,0.995,0.979,0.926,0.932,0.966,0.974,0.993
CCCCC(CC)COC(=O)COc1cc(Cl)c(Cl)cc1Cl (stereo not given),0.936,0.97,0.93,0.984,1.03,0.987,0.993,0.807,0.999,0.948
CCCC(C)(C)C(=O)Nc1ccc(Cl)cc1,0.942,1,1.01,1.02,1.01,0.946,0.955,0.98,0.999,1.02
CCCCOC(=O)[C@@H](C)Oc1ccc(Oc2ccc(C(F)(F)F)cn2)cc1,0.865,0.983,0.932,0.951,0.851,0.948,0.918,0.969,0.989,0.963
CC(C)(SC(=O)N1CCCCC1)c1ccccc1,0.978,0.973,0.982,1.01,0.945,0.927,0.965,1.01,0.99,1
O=C(NC(=O)c1c(F)cccc1F)Nc1cc(C(F)(F)F)cc(C(F)(F)F)c1Cl,0.695,0.852,0.867,0.982,0.849,0.96,0.96,0.819,1.02,1.02
COC(=O)c1csc(C)c1S(=O)(=O)NC(=O)n1nc(OC)n(C)c1=O,1.17,0.981,1,0.967,1.02,0.993,0.955,1.04,0.931,0.956
CN(C(=O)NC(C)(C)c1ccccc1)c1ccccc1,0.911,1.04,0.999,0.988,0.824,1.01,1.03,0.916,1.04,0.969
CC(C)OC(=O)[C@@H](C)N(C(=O)c1ccccc1)c1ccc(F)c(Cl)c1,0.996,0.961,0.99,1.02,0.99,0.984,1.04,1.01,0.978,0.954
CON=C(Cc1cccnc1)c1ccc(Cl)cc1Cl,1.06,0.889,0.971,0.938,1.28,0.91,0.921,0.998,1,0.945
CC1(C)C(C(=O)OC(C#N)c2cccc(Oc3ccccc3)c2)C1C(Br)C(Br)(Br)Br (stereo not given),0.951,0.934,1.04,0.995,1.2,1,0.943,1.03,1.03,0.939
CC(C)(c1ccc(O)cc1)c1ccc(O)cc1,1.01,1.07,1.04,1.01,1.14,1.02,1.06,1.06,1.08,1.03

Compound,growth AUC (Akkermansia muciniphila),growth AUC (Bacteroides caccae),growth AUC (Bacteroides clarus),growth AUC (Bacteroides dorei),growth AUC (Bacteroides stercoris),growth AUC [1],growth AUC (Bacteroides uniformis),growth AUC [2],growth AUC (Clostridium difficile),growth AUC (Collinsella aerofaciens)
CC(C)N(C)S(=O)(=O)NC(=O)c1cc(-n2c(=O)cc(C(F)(F)F)[nH]c2=O)c(F)cc1Cl,0.971,0.993,0.983,0.967,1.1,1,1.03,0.962,0.982,0.953
CNC(=O)Nc1nc2ccccc2s1,0.957,0.953,0.999,0.959,1.1,1.01,0.966,0.955,0.969,0.942
CN(C)c1ccc(N=NS(=O)(=O)[O-])cc1.[Na+],1.03,1.02,1.01,0.957,1.06,0.955,0.98,0.978,1.03,1.02
CCCCOCN(C(=O)CS(=O)(=O)[O-])c1c(CC)cccc1CC.[Na+],0.979,0.997,0.997,1.01,0.923,0.934,1.03,1.07,1.02,1.01
COC(=O)Nc1ccc(Cl)c(Cl)c1,0.817,0.99,0.96,0.969,0.95,0.966,0.966,0.84,0.978,1.02
c1ccc2c(c1)Cc1ccccc1-2,1.04,1.02,1,1.03,1.04,1,1,0.925,1.01,1.01
O=C(O)c1ccc(Cl)cc1Cl,0.987,1.03,0.989,0.994,0.959,1.01,0.977,0.699,0.997,1.02
C#CCOC(=O)[C@@H](C)Oc1ccc(Oc2ncc(Cl)cc2F)cc1,0.914,0.998,0.985,1.02,1.05,0.975,0.942,1.04,0.99,0.964
O=C(NCc1ncc(C(F)(F)F)cc1Cl)c1c(Cl)cccc1Cl,0.937,0.973,0.967,0.975,1.17,0.95,1.02,1.04,1,0.987
CC(=O)CC(c1ccccc1)c1c(O)c2ccccc2oc1=O (stereo not given),0.913,1.01,0.93,1.02,0.965,0.952,0.952,1,0.998,0.966
COC(=O)[C@@H](C)Oc1ccc(Oc2ncc(C(F)(F)F)cc2Cl)cc1,1.04,0.831,1.01,0.984,1.16,0.963,0.907,0.976,1.05,0.981
O=C=NC1CCC(CC2CCC(N=C=O)CC2)CC1 (stereo not given),1.05,0.986,1.03,0.939,1.03,0.995,0.996,1.05,1.01,1.02
c1ccc2[nH]c(-c3cscn3)nc2c1,0.73,0.997,1.01,0.973,0.947,0.974,1.02,0.976,0.985,0.985
O=C(O)COc1cc(N2C(=O)C3=C(CCCC3)C2=O)c(F)cc1Cl,0.82,0.999,0.98,0.968,1.08,0.975,1.05,1.04,1.02,0.967
CN(C)C(=O)NC1CCCCCCC1,0.984,1.01,1.01,0.996,1.09,0.99,0.972,1.01,1.03,1.01
O=c1oc(-c2ccccc2)nc2ccccc12,0.96,1.01,0.984,0.979,0.955,0.966,0.971,0.947,0.994,0.976
COC(=O)CCCOc1ccc(Cl)cc1Cl,1.01,0.964,1.02,0.922,0.997,1.01,0.945,1.04,0.973,0.987
O=C1NCCN1,1.15,1.02,1.02,1.06,1.18,1.02,0.978,1.04,0.993,1.02
CC1COc2ccccc2N1C(=O)C(Cl)Cl (stereo not given),0.721,0.953,0.958,0.876,0.945,0.903,0.985,1.03,0.875,0.89
